High-throughput results as filed in PubChem BioAssay.
FLuc counter: qHTS profiling assay for firefly luciferase inhibitor/activator using purifed enzyme and Km concentrations of substrates (counterscreen for miR-21 project); Luciferin 4-monooxygenase (Photinus pyralis), P08659; purified FLuc, Km substrates, luminescence inhibition; Potency, µM (titrated, usually from 57.5 µM), without a hit: at the highest dose activity change, negative = inhibition, hits mostly inhibitors; 360,000 tested, 6.9% active; AID 588342, 2011;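 also: plate controls were vehicle for no effect and reference inhibitor for full effect; nearly all actives have a fitted effect of over 55% in size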
Target sequence (P08659 whole entry, looked up): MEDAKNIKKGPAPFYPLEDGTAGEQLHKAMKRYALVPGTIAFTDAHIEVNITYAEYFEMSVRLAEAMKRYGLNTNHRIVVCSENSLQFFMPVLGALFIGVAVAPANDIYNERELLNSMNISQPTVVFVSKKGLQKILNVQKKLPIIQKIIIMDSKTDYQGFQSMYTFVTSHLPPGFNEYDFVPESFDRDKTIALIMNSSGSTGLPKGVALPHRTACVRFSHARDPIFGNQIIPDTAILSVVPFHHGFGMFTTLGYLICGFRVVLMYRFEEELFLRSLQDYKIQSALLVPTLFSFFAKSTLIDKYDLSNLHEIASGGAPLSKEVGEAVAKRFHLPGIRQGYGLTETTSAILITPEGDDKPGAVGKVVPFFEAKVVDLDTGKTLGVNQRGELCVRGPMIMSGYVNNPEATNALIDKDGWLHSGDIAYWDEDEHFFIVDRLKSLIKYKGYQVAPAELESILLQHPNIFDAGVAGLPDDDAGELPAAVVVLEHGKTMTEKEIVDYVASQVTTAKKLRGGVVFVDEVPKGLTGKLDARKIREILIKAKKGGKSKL
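Purified P. pyralis luciferase (10nM final) with 10uM D-luciferin and 10uM ATP (Km levels) in 50mM Tris acetate pH 7.5, 10mM Mg acetate, 0.01% Tween-20, 0.05% BSA; qHTS 6-point titration, ~60 µM downward; luminescence read.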
SMN2 splice enh: qHTS Assay for Enhancers of SMN2 Splice Variant Expression | HEK293 SMN2-luciferase splicing reporter, luminescence, 30-36 h | Potency, µM (titrated, usually from 46.1 µM), for the others: at the highest dose activity change, positive = activation, hits mostly activators | AID 1458, 2008 | 210,000 tested, 2.8% active; also: % of control where 0% means no effect; nearly all actives have a fitted effect of over 55% in size
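HEK293 cells carry an SMN2 minigene-luciferase reporter in which exon 7 inclusion puts luciferase in frame. Cells were seeded at 2000 cells/well, attached for 10-12 hours, then exposed to compounds for 30-36 hours at 37C before ONE-Glo luminescence.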
Luc counter: Counterscreen for Luciferase (Kinase-Glo TM) Inhibition; Potency, µM (titrated, usually from 38.3 µM), for inactives: top-dose activity change, negative = inhibition, usual class: inhibitors; Kinase-Glo luciferase, ATP luminescence, 8 min; 200,000 tested, 0.28% active; also: % is scaled to controls: 0 for no effect and ±100 for the full control effect; nearly all actives have a fitted effect of over 60% in size
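Compound is pinned into ATP-containing buffer (10 uM ATP, imidazole pH 7.2, 7 mM MgCl2). Kinase-Glo luciferase reagent is then added. Light output is recorded following an 8-min room-temperature incubation.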
NPC1 prom act: qHTS Assay for NPC1 Promoter Activators; 320,000 tested, 2.4% active; Potency, µM (top dose mostly 9.22 µM), without a hit: at the top dose activation, actives largely listed as activators; Huh7 NPC1 promoter luciferase reporter, 24 h; also: % of control where 0% means no effect; nearly all actives have a fitted effect of over 60% in size
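NPC1 promoter–luciferase Huh7 cells; 24 h compound; luminescence.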
ELG1 genotoxic: qHTS screen for small molecules that induce genotoxicity in human embryonic kidney (HEK293T) cells expressing luciferase-tagged ELG1. HEK293T ELG1-luciferase reporter, luminescence, 16 h. Potency, µM (top dose mostly 46 µM), without a hit: at the highest dose activity change, positive = activation, hits mostly activators. 330,000 tested, 1.3% active. AID 504466, 2011; also: % of control where 0% means no effect; nearly all actives have a fitted effect of over 60% in size
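Quantitative HTS format in 1536-well plates. HEK293T ELG1-luciferase reporter cells receive test compound and are incubated 16 hr at 37 °C, 5% CO2; ONE-Glo added, 30 min room temperature, then luminescence read.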
Rab9 prom act: qHTS Assay for Rab9 Promoter Activators; 320,000 tested, 2.8% active; Potency, µM (series often up to 9.22 µM), without a hit: top-dose activation, negative = inhibition, usual class: activators; Huh7 Rab9 promoter-luciferase reporter, luminescence, 24 h; also: % of control where 0% means no effect; nearly all actives have a fitted effect of over 60% in size
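Quantitative HTS format; Huh7 Rab9-luciferase reporter cells (1500/well) receive compound 2 h post-plating, incubate 24 h at 37 °C, then get luciferase reagent for 10 min before luminescence reading.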
Active calls of the source: *; u = inconclusive; x = no result shown; [ ] = remark or other dose. This is a sample that favours compounds with a hit; in the whole collection about 7.3% have one here. Calls follow the shape of the dose curve; as a rule, active = well fitted curve in the direction sought with a large enough effect; inconclusive = small, poorly fitted or top-dose-only effect, or another doubt; inactive = no such curve, though single readings can be large; an effect the other way counts as inactive or inconclusive. Potency is read from the fitted curve at half-maximal effect.

SMILES	FLuc counter	SMN2 splice enh	Luc counter	NPC1 prom act	ELG1 genotoxic	Rab9 prom act
CCCCC(=O)Nc1nnc(CCOC)s1	u	2.2%	3.7%	0.3%	-2.7%	-13.0%
CCOC(=O)C(C)N1C(=O)S/C(=C/c2cc(C)n(-c3ccncc3)c2C)C1=O (stereo not given)	u	-20.1%	-1.0%	-0.1%	-4.9%	20.9%
Cc1ccnc(NC(=O)c2cnc(Cl)c(Cl)c2)c1	16.9µM*	x	x	-5.3%	u	9.6%
CC(=O)N(c1ccccc1)c1nnc(-c2cnc(C)cn2)s1	u	x	1.1%	1.58µM*	9.2µM*	3.16µM*
CCc1cccc(NC(=O)c2sc3nc4n(c(=O)c3c2C)CCC4)c1	16.9µM*	x	x	2µM*	u	2.82µM*
COc1ccc(C(=O)c2c(C)oc3ccc(O)cc23)c(OC)c1	4.8%	x	x	-5.9%	-8.0%	7.7%
CC(=O)OCC(=O)C1CCC2C3CC=C4CC(O)CC[C@@]4(C)C3CC[C@]12C (stereo not given in full)	x	-13.3%	-4.7%	x	x	x
CCOc1ccc2nc(N3CCC(C(=O)N4CCN(c5ccccn5)CC4)CC3)sc2c1	10.7µM*	-86.4%	3.6%	-0.8%	7.31µM*	-14.8%
COc1ccc(/C=N/NC(=O)c2ccc[nH]2)cc1	5.36µM*	x	x	2.51µM*	8.2µM*	1.58µM*
COc1ccc(S(=O)(=O)N(C)CC(=O)Nc2ccc3c(c2)OCO3)cc1OC	-11.1%	4.0%	-1.1%	-3.3%	-1.9%	-1.3%
c1ccc(NCC2OCc3ccccc3CO2)cc1	23.9µM*	15.8µM*	-3.1%	3.98µM*	u	2.51µM*
Cc1c(Cl)cccc1NC(=O)C1CCN(c2cnccn2)CC1	0.6%	x	x	-1.5%	-3.8%	3.0%
Cc1cc(C(=O)CSc2n[nH]c(N)n2)c(C)n1-c1cccc(F)c1	23.9µM*	u	0.1%	28.4%	u	u
CC(=O)CCSc1ncnc2sc(-c3ccccc3)cc12	0.9%	x	x	4.8%	-8.2%	9.8%
CCOc1ccccc1C1N=C(c2ccc(OC)cc2)CC(c2ccccc2O)N1 (stereo not given)	19µM*	x	-0.4%	u	u	u
COc1ccc2cc(-c3cccnc3)ncc2c1	3.79µM*	x	x	2.24µM*	u	u
CCn1c(=NC(=O)c2cccc(N3C(=O)CCC3=O)c2)sc2c(C)ccc(OC)c21	u	x	x	-2.2%	1.0%	-0.1%
O=C(O)CCSc1ncnc2sc(-c3ccccc3)cc12	21.3µM*	x	x	-23.4%	-7.0%	-26.8%
COC(=O)C1=CN(Cc2ccc(OC)c(OC)c2)C=C(C(=O)OC)C1c1cccc(OC)c1OC	1.5%	x	x	20.0%	1.3%	15.9%
N#C/C(=C\c1ccccc1)C(=O)Nc1nncs1	19µM*	x	x	-2.1%	0.2%	9.4%
Cc1nnc2ccc(-c3ccc(NS(=O)(=O)c4ccc(F)cc4F)cc3)nn12	0.5%	x	x	-3.6%	20.6µM*	-3.6%
COc1ccc(NC(=O)c2ccccc2SC)c(OC)c1	-13.3%	-1.2%	1.2%	-6.4%	2.1%	-5.7%
O=C(Nc1ccc(O)c(-c2nc3ccccc3o2)c1)c1ccco1	0.0%	8.0%	x	x	x	x
Cc1ccc(-c2nn(-c3cc(Cl)ccc3[N+](=O)[O-])c(=O)c3ccccc23)cc1	-1.3%	14.3%	-0.8%	0.1%	-3.7%	-2.1%
O=C(NC(=S)Nc1ccc(CN2CCOCC2)cc1)c1ccc(-c2cccc(Cl)c2)o1	u	x	x	-2.6%	-16.5%	-15.4%
SMILES	FLuc counter	SMN2 splice enh	Luc counter	NPC1 prom act	ELG1 genotoxic	Rab9 prom act
CSc1ccccc1NC(=O)c1ccc(N2CCCC2=O)cc1	15.1µM*	x	x	u	u	u
N#C/C(=N/Nc1ccccc1F)C(=N)N1CCOCC1	-19.7%	4.6%	-1.8%	23.4%	4.6%	22.9%
COc1ccc2c(c1)CCc1c-2n[nH]c1C(=O)O	10.7µM*	12.5%	0.9%	-1.2%	2.2%	9.5%
O=C1N=C(N2CCOCC2)S/C1=C1\C(=O)N(Cc2ccccc2)c2ccccc21	0.675µM*	27.1%	-20.6%	2.82µM*	u	1.58µM*
C=CCN(C(=O)C1CSC2(C)CCC(=O)N12)c1nc(-c2ccccc2)cs1 (stereo not given)	-1.0%	x	x	0.5%	18.3µM*	7.2%
COc1cccc(NC(=O)Nc2ccc(Cc3ccncc3)cc2)c1	16.9µM*	-35.5%	2.4%	-0.3%	-1.2%	-1.6%
COc1ccc(-c2nc(-c3ccncc3)no2)c(OC)c1	0.953µM*	x	x	u	2.91µM*	0.708µM*
Cc1cc[n+](CC(=O)c2cc3ccccc3oc2=O)cc1	23.9µM*	-2.0%	1.4%	1.3%	14.7%	24.6%
Cc1ccc(Cl)cc1N1CCN(S(=O)(=O)c2c(C)noc2C)CC1	1.0%	x	x	-3.5%	-9.1%	-1.6%
C/C(N)=C(/C#N)C(=O)CSc1nnc(-c2ccccc2Br)o1	0.849µM*	2.82µM*	-5.3%	0.447µM*	2.59µM*	0.398µM*
CCn1c(SCC(=O)Nc2cc(OC)ccc2OC)nnc1C1CCCCC1	-3.5%	x	-0.5%	3.4%	1.4%	1.7%
NC(=S)N/N=C/c1c[nH]c2ccccc12	-15.9%	x	x	2.1%	8.4%	7.2%
CC1(C)C2CCC1(C)C(NC(=O)/C=C/c1ccccc1)C2 (stereo not given)	u	-52.6%	0.1%	-2.1%	7.2%	1.8%
COC(=O)C1=C(C)N(C)C(C)=C(C(=O)OC)C1c1ccc(Cl)cc1	-0.2%	9.6%	-2.6%	-5.8%	13.0%	-9.4%
Cc1ccc(OC(=O)c2sc3ncn(C)c(=O)c3c2C)cc1	u	16.8%	-0.8%	2.82µM*	14.5%	2.82µM*
COc1cccc(OC)c1C(=O)NNC(=O)c1cccc(COc2ccc3c(c2)CCC3)c1	4.78µM*	1.41µM*	-2.0%	0.447µM*	0.366µM*	0.562µM*
CC(C)(C)n1nnnc1CN1CCSCC1	3.1%	-15.9%	2.7%	-3.0%	-1.0%	-1.6%
COc1ccc(NS(=O)(=O)c2cccc(Cl)c2)cc1S(=O)(=O)N1CCCCC1	1.2%	-15.2%	4.0%	2.0%	-4.8%	-3.5%
O=C(COc1ccccc1Cl)Nc1ccc2c(c1)OCCO2	4.78µM*	x	-2.4%	3.98µM*	4.11µM*	1.58µM*
CCOc1ccc2nc(N3CCC(C(=O)NCCCN4CCOCC4)CC3)sc2c1	8.49µM*	x	x	u	u	3.55µM*
O=C(CSc1nc2ccccc2s1)N1CCN(C(=O)c2ccco2)CC1	-3.7%	-7.5%	-2.4%	15.7%	2.2%	11.7%
